From PubChem BioAssay
“And” between values parts separate entries of the source, which are not always exact repeats. Identical values can stand only once. Inconclusive results are not listed. Where a structure was tested more than once in an assay, its records may differ in their call. The source made the active and inactive calls.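 Rule for the calls, unless noted: active = mean z-score across replicates of 1.96 or higher in either the MELAS or the Rieske mutant cell line; inactive = the rest.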

How the values were obtained:
[1] = EMT-state selective cytotoxicity in co-culture – imaging, PC-3E GFP, TEM4-18 mCherry, primary screen (AID 1345086;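 active = compounds killing one labelled cell type while sparing the other, by normalised counts and ratio limits, not self-fluorescent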;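 for all read-outs here: cells exposed to compound for 72 h before imaging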;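 for red/green cell ratio (normalised): normalised mesenchymal count divided by normalised epithelial count so high means epithelial killing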); conditions: PC-3E GFP / TEM4-18 mCherry co-culture, imaging cell counts, at 1 µM; for red/green cell ratio (normalised): actives lie on both sides, counts scaled to control wells, 1 = unselective
[2] = viability loss in pontine glioma line – cell-based, SU-DIPG-XIII, MIPE4.0, CellTiter-Glo, qHTS, dose response (AID 1347061; cut-off not given, nearly all actives have AC50 up to about 37 µM;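 note: cells exposed to compound for 48 hours before readout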); conditions: CellTiter-Glo ATP luminescence
[3] = viability loss with induced miR-34 in A549 – imaging, A549 dox-inducible miR-34, nuclei and caspase counts, primary screen (AID 1347080;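 active = compounds whose cell count with miR-34 switched on is under 0.7 times the count with it off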); conditions: A549 miR-34 inducible, Hoechst nuclei count, 48 h
[4] = MELAS cybrid and Rieske KO viability enhancers – cell-based, MELAS cybrids, Rieske KO mouse fibroblasts, CellTiter-Glo, primary screen (AID 1508586); conditions: low glucose;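 note: z relative to plate mean and SD of compound and empty wells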
[5] = viability loss in pontine glioma line – cell-based, JHH-DIPG-1, MIPE4.0, CellTiter-Glo, qHTS, dose response (AID 1347062; cut-off not given, nearly all actives have AC50 up to about 27 µM;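 for AC50: cells exposed to compound for two days before readout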); conditions: JHH-DIPG-1 viability, CellTiter-Glo ATP luminescence
[6] = viability loss in pontine glioma line – cell-based, SU-DIPG-XIII, MIPE5.0, CellTiter-Glo, qHTS, dose response (AID 1347064; cut-off not given, nearly all actives have AC50 up to about 23 µM;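 for AC50: cells exposed to compound for 48 hours before the viability read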); conditions: CellTiter-Glo ATP luminescence
[7] = viability loss in pontine glioma line – cell-based, SU-DIPG-XXV, MIPE5.0, CellTiter-Glo, qHTS, dose response (AID 1347065; cut-off not given, nearly all actives have AC50 up to about 26 µM;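 note: cells exposed to compound for 48 hours before ATP readout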); conditions: CellTiter-Glo ATP luminescence
[8] = growth inhibition of DIPG cells – cell-based, MIPE4.0 library, CellTiter-Glo luminescence, qHTS (AID 1347066; cut-off not given, nearly all actives have AC50 up to about 30 µM;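 note: cells exposed to compound for 48 hours before readout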); conditions: SU-DIPG-VI viability, CellTiter-Glo ATP luminescence
[9] = JHH-DIPG-1 glioma cell viability, MIPE5.0 library, CellTiter-Glo luminescence, qHTS (AID 1347067; cut-off not given, nearly all actives have AC50 up to about 26 µM;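 note: cells exposed to compound for 48 hours before readout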); conditions: JHH-DIPG-1 glioma viability, CellTiter-Glo ATP luminescence
[10] = blockers of cellular phospholipid synthesis – cell-based, LOPAC library, screen 4, primary screen (AID 1347384; call rule not given here); conditions: animal cells, phospholipid biosynthesis inhibition screen; at 10 µM
[11] = viability loss in pontine glioma line – cell-based, SU-DIPG-IV, MIPE4.0, CellTiter-Glo, qHTS, dose response (AID 1347063; cut-off not given, nearly all actives have AC50 up to about 30 µM;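 note: compound exposure lasted 48 hours before the viability readout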); conditions: CellTiter-Glo ATP luminescence
[12] = growth inhibition of DIPG cells – cell-based, MIPE5.0 library, qHTS (AID 1347068; cut-off not given, nearly all actives have IC50 up to about 30 µM;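 for IC50: cells exposed to compound for 48 hours before viability readout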); conditions: SU-DIPG-XXV viability
[13] = viability loss in pontine glioma line – cell-based, SU-DIPG-XVII, MIPE5.0, CellTiter-Glo, qHTS, dose response (AID 1347060; cut-off not given, nearly all actives have AC50 up to about 26 µM;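 for AC50: cells exposed to compound for 48 hours before viability readout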); conditions: CellTiter-Glo ATP luminescence
[14] = measured here: epithelial PC-3E GFP cell survival
[15] = measured here: mesenchymal TEM4-18 mCherry cell survival
[16] = stronger effect = lower value, cell number ratio, induced over uninduced
[17] = measured here: relative caspase fold change +Dox/-Dox
[18] = measured here: total cells with miR-34 induction, stronger effect = lower value
[19] = measured here: total cells without miR-34 induction
[20] = MELAS cybrid survival, CellTiter-Glo 48 h, stronger effect = higher value
[21] = Rieske KO mouse fibroblast survival, CellTiter-Glo 72 h

In the case of `NC(=O)N/N=C/c1ccc([N+](=O)[O-])o1`, the red/green cell ratio (normalised) [1] is reported as 1.13 (inactive), the normalised cell number [1, 14] is reported as 0.55 and the normalised cell number [1, 15] is reported as 0.62. For the same compound, the outcome [2] was “inactive”, the fold change [3, 16] was 0.848 (inactive) and 0.979 (inactive) and the fold change [3, 17] was 1.31 and 0.64. For the same compound, the cell count [3, 18] was 7760 and 9710, the cell count [3, 19] was 9150 and 9920 and the z-score [4, 20] was -0.906 (inactive). For the same compound, the z-score [4, 21] was -1.1.
With `Cn1c(=O)c2c(ncn2C)n(C)c1=O` the red/green cell ratio (normalised) [1] was 0.97 (inactive), the normalised cell number [1, 14] was 1.17 and the normalised cell number [1, 15] was 1.14. The outcome [2] was “inactive”, the outcome [5] was “inactive” and the outcome [6] was “inactive”. For the same compound, the outcome [7] was “inactive”, the outcome [8] was “inactive” and the outcome [9] was “inactive”. For the same compound, the fold change [3, 16] was 0.965 (inactive) and 0.863 (inactive), the fold change [3, 17] was 1.02 and 1.01 and the cell count [3, 18] was 9770 and 10600. For the same compound, the cell count [3, 19] was 10100 and 12300, the outcome [10] was “inactive” and the z-score [4, 20] was 0.603 (inactive). The z-score [4, 21] was -0.496.
For `O=C(N[C@H](CO)[C@H](O)c1ccc([N+](=O)[O-])cc1)C(Cl)Cl`, the red/green cell ratio (normalised) [1] was 0.78 (inactive), the normalised cell number [1, 14] was 1.21 and the normalised cell number [1, 15] was 0.95. The outcome [5] was “inactive”, the outcome [11] was “inactive” and the outcome [8] was “inactive”. For the same compound, the fold change [3, 16] was 0.94 (inactive) and 0.855 (inactive), the fold change [3, 17] was 1.13 and 1.29 and the cell count [3, 18] was 8280 and 6420. For the same compound, the cell count [3, 19] was 8810 and 7510, the z-score [4, 20] was -0.509 (inactive) and 0.536 and the z-score [4, 21] was -3.37 and 2.44.
For `CS(=O)(=O)c1ccc([C@@H](O)[C@@H](CO)NC(=O)C(Cl)Cl)cc1`, the red/green cell ratio (normalised) [1] was 0.94 (inactive), the normalised cell number [1, 14] was 1.12 and the normalised cell number [1, 15] was 1.06. For the same compound, the outcome [2] was “inactive”, the outcome [5] was “inactive” and the outcome [11] was “inactive”. For the same compound, the outcome [8] was “inactive”, the fold change [3, 16] was 0.9 (inactive) and 0.984 (inactive) and the fold change [3, 17] was 1.05 and 2.01. For the same compound, the cell count [3, 18] was 7540 and 11000, the cell count [3, 19] was 8380 and 11100 and the z-score [4, 20] was 0.78 (inactive). For the same compound, the z-score [4, 21] was -3.27.
For `Cc1cccc(N(C)C(=S)Oc2ccc3ccccc3c2)c1`, the red/green cell ratio (normalised) [1] was 1.19 (inactive), the normalised cell number [1, 14] was 1.22 and the normalised cell number [1, 15] was 1.46. The outcome [5] was “inactive”, the outcome [6] was “inactive” and the outcome [8] was “inactive”. The outcome [12] was “inactive”, the fold change [3, 16] was 0.98 (inactive) and 0.897 (inactive) and 0.793 (inactive) and the fold change [3, 17] was 1.24 and 1.29 and 1.54. For the same compound, the cell count [3, 18] was 8090 and 8100 and 9280, the cell count [3, 19] was 8260 and 9020 and 11700 and the z-score [4, 20] was -0.305 (inactive) and 0.185 (inactive). For the same compound, the z-score [4, 21] was 0.765 and 0.376.
With `Cc1ccccc1N1C(=O)c2cc(S(N)(=O)=O)c(Cl)cc2NC1C` (centres undefined) the red/green cell ratio (normalised) [1] was 1.25 (inactive), the normalised cell number [1, 14] was 1.15 and the normalised cell number [1, 15] was 1.44. The outcome [2] was “inactive”, the outcome [5] was “inactive” and the outcome [11] was “inactive”. For the same compound, the outcome [7] was “inactive”, the outcome [8] was “inactive” and the outcome [9] was “inactive”. The outcome [12] was “inactive”, the outcome [10] was “inactive” and the z-score [4, 20] was -0.2 (inactive) and 0.948 (inactive). For the same compound, the z-score [4, 21] was 0.325 and -0.0446.
For `Cc1onc(-c2ccccc2Cl)c1C(=O)N[C@@H]1C(=O)N2[C@@H]1SC(C)(C)[C@@H]2C(=O)O`, the red/green cell ratio (normalised) [1] was 1.1 (inactive), the normalised cell number [1, 14] was 1.34 and the normalised cell number [1, 15] was 1.48. For the same compound, the outcome [2] was “inactive”, the outcome [11] was “inactive” and the outcome [8] was “inactive”. The fold change [3, 16] was 0.913 (inactive) and 0.866 (inactive), the fold change [3, 17] was 1.38 and 0.839 and the cell count [3, 18] was 8800 and 10900. For the same compound, the cell count [3, 19] was 9640 and 12500, the z-score [4, 20] was 1.06 (inactive) and the z-score [4, 21] was 0.283.
In the case of `OC[C@H]1O[C@@H](Oc2ccc(O)cc2)[C@H](O)[C@@H](O)[C@@H]1O`, the red/green cell ratio (normalised) [1] is reported as 1.05 (inactive), the normalised cell number [1, 14] is reported as 1.15 and the normalised cell number [1, 15] is reported as 1.21. For the same compound, the outcome [2] was “inactive”, the outcome [5] was “inactive” and the outcome [11] was “inactive”. The outcome [8] was “inactive”, the fold change [3, 16] was 0.914 (inactive) and the fold change [3, 17] was 0.569. The cell count [3, 18] was 9130, the cell count [3, 19] was 9990 and the z-score [4, 20] was 0.856 (inactive). The z-score [4, 21] was 0.44.
With `CC(C)COCC(CN(Cc1ccccc1)c1ccccc1)N1CCCC1` (centres undefined) the red/green cell ratio (normalised) [1] was 1.11 (inactive), the normalised cell number [1, 14] was 1.06 and the normalised cell number [1, 15] was 1.18. The AC50 [13] was 20.9 µM (active), the AC50 [6] was 14.8 µM (active) and the AC50 [7] was 18.6 µM (active). The AC50 [9] was 18.6 µM (active), the IC50 [12] was 16.6 µM (active) and the outcome [10] was “inactive”. The z-score [4, 20] was -1.13 (inactive) and -0.882 (inactive) and the z-score [4, 21] was -0.167 and 0.23.
In the case of `CN(C)CCC=C1c2ccccc2C=Cc2ccccc21`, the red/green cell ratio (normalised) [1] is reported as 1.06 (inactive), the normalised cell number [1, 14] is reported as 1.13 and the normalised cell number [1, 15] is reported as 1.19. The outcome [2] was “inactive”, the outcome [11] was “inactive” and the outcome [8] was “inactive”. For the same compound, the outcome [12] was “inactive”, the outcome [10] was “inactive” and the z-score [4, 20] was -1.05 (inactive) and 0.34 (inactive). The z-score [4, 21] was -0.783 and 0.18.
In the case of `COc1ccc(C(=O)CC(=O)c2ccc(C(C)(C)C)cc2)cc1`, the red/green cell ratio (normalised) [1] is reported as 1.31 (inactive), the normalised cell number [1, 14] is reported as 0.9 and the normalised cell number [1, 15] is reported as 1.18. For the same compound, the AC50 [5] was 3.72 µM (active), the AC50 [11] was 5.26 µM (active) and the outcome [7] was “inactive”. The outcome [9] was “inactive”, the outcome [12] was “inactive” and the fold change [3, 16] was 0.967 (inactive) and 0.867 (inactive). For the same compound, the fold change [3, 17] was 0.938 and 3.78, the cell count [3, 18] was 7480 and 11300 and the cell count [3, 19] was 7740 and 13000. The z-score [4, 20] was -0.399 (inactive) and 2 (active) and the z-score [4, 21] was 0.325 and 0.254.
In the case of `CC/C(=C(/CC)c1ccc(O)cc1)c1ccc(O)cc1`, the red/green cell ratio (normalised) [1] is reported as 1.15 (inactive), the normalised cell number [1, 14] is reported as 1.1 and the normalised cell number [1, 15] is reported as 1.27. The outcome [13] was “inactive”, the outcome [5] was “inactive” and the outcome [6] was “inactive”. The outcome [7] was “inactive”, the outcome [12] was “inactive” and the z-score [4, 20] was 0.343 (inactive) and 0.665 (inactive). The z-score [4, 21] was -0.0589 and -0.544.
With `COc1cc(NS(=O)(=O)c2ccc(N)cc2)nc(OC)n1` the red/green cell ratio (normalised) [1] was 1.12 (inactive), the normalised cell number [1, 14] was 0.64 and the normalised cell number [1, 15] was 0.72. The outcome [2] was “inactive”, the outcome [5] was “inactive” and the outcome [11] was “inactive”. The outcome [8] was “inactive”, the fold change [3, 16] was 0.911 (inactive) and 0.916 (inactive) and 0.961 (inactive) and the z-score [4, 20] was -0.175 (inactive) and 0.0464 (inactive) and -0.547 (inactive). The z-score [4, 21] was 0.68 and -0.334 and -1.37.
For `O=c1oc2cc(O)ccc2s1`, the red/green cell ratio (normalised) [1] was 0.91 (inactive) and 0.99 (inactive), the normalised cell number [1, 14] was 1.1 and 0.89 and the normalised cell number [1, 15] was 1 and 0.88. The outcome [2] was “inactive”, the outcome [5] was “inactive” and the outcome [11] was “inactive”. The outcome [6] was “inactive”, the outcome [7] was “inactive” and the outcome [8] was “inactive”. For the same compound, the outcome [9] was “inactive”, the outcome [12] was “inactive” and the fold change [3, 16] was 0.941 (inactive). For the same compound, the fold change [3, 17] was 0.692, the cell count [3, 18] was 8830 and the cell count [3, 19] was 9380. The z-score [4, 20] was -0.382 (inactive) and the z-score [4, 21] was 0.46.
